Laboratory results: ChEMBL document CHEMBL3988442, “University of Dundee, Small-Polar-MMV Screening Library” (2021)
Entries with a potency or affinity are not part of this list.

Molecular target: Protein translocase subunit SecA (Escherichia coli (strain K12)) (UniProt P10408)
Test: Assay to Identify E. coli SecA ATPase Inhibitors
Assay type: functional
Design: scale not given: direction of the effect not stated beside the values
Details: 30 µM

Chain of Protein translocase subunit SecA (Escherichia coli (strain K12)) (P10408 whole entry): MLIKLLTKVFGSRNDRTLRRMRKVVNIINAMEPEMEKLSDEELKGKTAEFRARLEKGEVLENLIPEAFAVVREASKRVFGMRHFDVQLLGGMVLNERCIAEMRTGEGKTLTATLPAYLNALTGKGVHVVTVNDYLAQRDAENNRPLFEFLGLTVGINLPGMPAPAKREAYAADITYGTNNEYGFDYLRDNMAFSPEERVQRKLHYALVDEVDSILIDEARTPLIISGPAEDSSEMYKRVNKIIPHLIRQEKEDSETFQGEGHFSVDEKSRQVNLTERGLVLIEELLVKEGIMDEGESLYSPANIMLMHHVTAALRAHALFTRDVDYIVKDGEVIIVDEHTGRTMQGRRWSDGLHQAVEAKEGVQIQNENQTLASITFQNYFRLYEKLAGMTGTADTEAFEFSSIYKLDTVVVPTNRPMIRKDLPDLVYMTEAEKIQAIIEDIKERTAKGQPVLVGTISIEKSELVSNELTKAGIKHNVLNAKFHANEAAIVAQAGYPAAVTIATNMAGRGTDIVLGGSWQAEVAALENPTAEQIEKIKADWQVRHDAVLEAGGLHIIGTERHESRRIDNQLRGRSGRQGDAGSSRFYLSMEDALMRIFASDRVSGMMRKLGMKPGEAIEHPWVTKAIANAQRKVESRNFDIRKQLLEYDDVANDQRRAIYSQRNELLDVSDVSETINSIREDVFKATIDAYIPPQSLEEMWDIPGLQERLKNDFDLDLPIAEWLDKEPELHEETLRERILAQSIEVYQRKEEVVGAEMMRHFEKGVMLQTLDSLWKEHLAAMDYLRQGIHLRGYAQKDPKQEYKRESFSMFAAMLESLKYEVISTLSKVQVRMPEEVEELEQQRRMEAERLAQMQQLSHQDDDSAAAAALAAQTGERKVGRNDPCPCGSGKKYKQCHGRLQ

Structure (SMILES) | Percent Effect [%]
CNC(=O)c1cc2c(nc1NCC(C)C)CCN(S(=O)(=O)C1CC1)CC2 | -6.06
COCCN(C)CC(=O)N1C[C@H]2CC[C@@H]1CN(C(=O)c1ccncc1)C2 | -4.1
Cc1nn(CC(C)C)c(N(C)C)c1CNCc1cc2ccccc2[nH]1 | -3.68
CN(C)Cc1ccnc(C2CCCN2Cc2ccncc2)n1 (stereo not drawn) | -4.54
O=C([C@H]1COC[C@H]2CN(Cc3ccco3)C[C@H]21)N1CCCO1 | -7.92
Cc1cc(C)c(CNC(=O)C2CCCN(c3cnccn3)C2)c(=O)[nH]1 (stereo not drawn) | -3.46
COCCNC(=O)C[C@@H]1COC[C@H]2CN(C(=O)c3cnccn3)C[C@@H]12 | -0.696
CN(C)[C@@H]1CCN(c2ncccn2)[C@H]1Cc1ccncc1 | -4.35
CC(CNCc1ccncc1)Oc1ccccn1 (stereo not drawn) | -0.77
COc1ncccc1CN1Cc2nnn(C)c2C(COCC2CC2)C1 (stereo not drawn) | -1.6
Cc1noc2nc(C3CCN(Cc4ccncc4)CC3)cc(C(F)F)c12 | -9.38
CSc1ncccc1C(=O)N1C[C@H]2CC[C@@H]1CN(c1cnccn1)C2 | -6.82
CC(C(=O)Nc1ccc(N2CCCC2)nc1)n1ccnc1 (stereo not drawn) | -1.03
Cc1ccc(Cl)cc1C(=O)N1CCC2(CC1)c1ccccc1[C@@H](N)[C@@H]2O | -6.01
Cc1nc(CN2CCN(C(=O)c3ccn(C)c(=O)c3)CC2)cs1 | -3.89
CNS(=O)(=O)c1ccc(C(=O)N2CCCC2c2ccccc2)o1 (stereo not drawn) | -6.62
CS(=O)(=O)NCC1CCCCN1C(=O)Nc1cccnc1N1CCCC1 (stereo not drawn) | -15.1
Cc1cccc(N2CCN(CCNC(=O)C(C)n3cncn3)CC2)c1 (stereo not drawn) | -4.94
CCn1nc(CC(C)C)cc1C(=O)NCCCOC | -2.12

Molecular target: T1, Ubiquitin-activating enzyme e1, putative (Leishmania donovani (strain BPK282A1)) (UniProt E9BSI1)
T1 sequence (whole entry): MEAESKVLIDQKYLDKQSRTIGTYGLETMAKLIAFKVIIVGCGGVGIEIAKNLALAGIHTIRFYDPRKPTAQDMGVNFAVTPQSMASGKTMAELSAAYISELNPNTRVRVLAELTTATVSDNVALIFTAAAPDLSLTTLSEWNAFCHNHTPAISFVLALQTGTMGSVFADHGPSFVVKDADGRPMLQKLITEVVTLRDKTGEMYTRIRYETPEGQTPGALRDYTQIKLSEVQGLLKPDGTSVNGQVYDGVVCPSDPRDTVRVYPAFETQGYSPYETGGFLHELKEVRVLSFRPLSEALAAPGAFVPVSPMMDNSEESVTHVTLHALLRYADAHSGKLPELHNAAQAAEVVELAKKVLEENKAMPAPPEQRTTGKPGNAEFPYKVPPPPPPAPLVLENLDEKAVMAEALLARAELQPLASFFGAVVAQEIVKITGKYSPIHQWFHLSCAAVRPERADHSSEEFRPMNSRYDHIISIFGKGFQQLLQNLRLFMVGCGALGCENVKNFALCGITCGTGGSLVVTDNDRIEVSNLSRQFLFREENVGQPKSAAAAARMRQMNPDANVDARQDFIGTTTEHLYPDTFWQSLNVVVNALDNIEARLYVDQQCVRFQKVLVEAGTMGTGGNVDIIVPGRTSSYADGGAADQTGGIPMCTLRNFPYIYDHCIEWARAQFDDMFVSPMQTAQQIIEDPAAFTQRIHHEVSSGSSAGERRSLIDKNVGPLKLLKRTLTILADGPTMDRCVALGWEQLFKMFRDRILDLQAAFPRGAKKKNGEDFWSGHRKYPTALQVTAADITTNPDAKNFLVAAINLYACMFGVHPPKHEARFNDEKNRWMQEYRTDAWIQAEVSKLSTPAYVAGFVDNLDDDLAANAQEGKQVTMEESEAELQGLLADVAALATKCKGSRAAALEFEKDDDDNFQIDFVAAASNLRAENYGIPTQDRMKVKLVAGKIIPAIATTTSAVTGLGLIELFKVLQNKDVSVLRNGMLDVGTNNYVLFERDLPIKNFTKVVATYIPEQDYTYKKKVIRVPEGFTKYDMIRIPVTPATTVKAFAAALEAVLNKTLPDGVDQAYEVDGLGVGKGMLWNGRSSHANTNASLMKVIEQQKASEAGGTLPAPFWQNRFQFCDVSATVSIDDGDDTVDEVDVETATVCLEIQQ
Test: Leishmania donovani Ubiquitin Activating Enzyme (LdE1)
Assay type: functional
Design: scale not given: direction of the effect not stated beside the values
Details: 30 µM

Structure (SMILES) | Percent Effect [%]
COCCNC(=O)C(C)n1cc(Br)cn1 (stereo not drawn) | 5.2
Cn1nccc1C1CCN(Cc2csc(-c3ncccn3)n2)CC1 | 24.3
Cc1ccc(NS(=O)(=O)CC2=NC(=O)n3cccc3C2=O)cc1 | -4
COc1ccc(C)cc1S(=O)(=O)NCC(c1cccn1C)N(C)C (stereo not drawn) | 8.22
CSc1ccc(CNC(c2ccccc2)c2nccn2C)cc1 (stereo not drawn) | 21.6
CCCNC(=O)N1CCN(Cc2cc(C)no2)CC1 | 23.7
CN(Cc1ccco1)Cc1ccccc1CNC(=O)c1ccncc1 | 5.41
CCc1c(C)sc(NC(=O)CN2CCN(CC)CC2)c1C(=O)OC | -12.5
COc1ccc(CN(Cc2cncn2C)CC2CCCO2)cc1OC (stereo not drawn) | 12.2
O=c1ccc(-c2cccs2)nn1CN1CCN(Cc2ccccc2)CC1 | -1.33
COCC1Cn2nnc(-c3cnn(C)c3)c2CN1Cc1ccc(C)s1 (stereo not drawn) | 10.8
CC1CCCCN1c1nc2c(c(=O)[nH]1)CCN(Cc1cccnc1)C2 (stereo not drawn) | 12.2
O=C(Nc1ccccc1)C1CN(CC2CC2)CC12CCOCC2 (stereo not drawn) | 5.33
COCCN1C[C@H]2CC[C@@]3(N=C(C)N(CC4CC4)C3=O)[C@H]2C1 | 5.41
CC(C)c1cc(C(=O)N2CCN(Cc3ccsc3)CC2)n[nH]1 | 13.5
CCc1c(C(=O)NC2CCS(=O)(=O)C2)cnn1-c1ccc(F)cc1 (stereo not drawn) | 15.2
CS(=O)(=O)N1CCCC12CCCN(S(=O)(=O)c1cc(F)cc(F)c1)C2 (stereo not drawn) | -8.11
COc1ccc(C2CCCCCN2S(=O)(=O)N(C)C)cc1 (stereo not drawn) | 12.5
CC(Cn1ccnc1)NC(=O)NCCNC(=O)C(C)C (stereo not drawn) | 23.7
O=C(NCCCn1cncn1)NCC(c1ccco1)N1CCCCC1 (stereo not drawn) | 10.4

Structure (SMILES) | Percent Effect [%]
CNC(=O)c1cc2c(nc1NCC(C)C)CCN(S(=O)(=O)C1CC1)CC2 | 2.7
COCCN(C)CC(=O)N1C[C@H]2CC[C@@H]1CN(C(=O)c1ccncc1)C2 | 5.33
Cc1nn(CC(C)C)c(N(C)C)c1CNCc1cc2ccccc2[nH]1 | 10.8
CN(C)Cc1ccnc(C2CCCN2Cc2ccncc2)n1 (stereo not drawn) | 9.46
O=C([C@H]1COC[C@H]2CN(Cc3ccco3)C[C@H]21)N1CCCO1 | 18.7
Cc1cc(C)c(CNC(=O)C2CCCN(c3cnccn3)C2)c(=O)[nH]1 (stereo not drawn) | 10.5
COCCNC(=O)C[C@@H]1COC[C@H]2CN(C(=O)c3cnccn3)C[C@@H]12 | 8.22
CN(C)[C@@H]1CCN(c2ncccn2)[C@H]1Cc1ccncc1 | 2.6
CC(CNCc1ccncc1)Oc1ccccn1 (stereo not drawn) | 9.33
COc1ncccc1CN1Cc2nnn(C)c2C(COCC2CC2)C1 (stereo not drawn) | 7.79
Cc1noc2nc(C3CCN(Cc4ccncc4)CC3)cc(C(F)F)c12 | 1.35
CSc1ncccc1C(=O)N1C[C@H]2CC[C@@H]1CN(c1cnccn1)C2 | 7.79
CC(C(=O)Nc1ccc(N2CCCC2)nc1)n1ccnc1 (stereo not drawn) | 5.41
Cc1ccc(Cl)cc1C(=O)N1CCC2(CC1)c1ccccc1[C@@H](N)[C@@H]2O | 5.41
Cc1nc(CN2CCN(C(=O)c3ccn(C)c(=O)c3)CC2)cs1 | 19
CNS(=O)(=O)c1ccc(C(=O)N2CCCC2c2ccccc2)o1 (stereo not drawn) | 13.2
CS(=O)(=O)NCC1CCCCN1C(=O)Nc1cccnc1N1CCCC1 (stereo not drawn) | 13.2
Cc1cccc(N2CCN(CCNC(=O)C(C)n3cncn3)CC2)c1 (stereo not drawn) | 28.9
CCn1nc(CC(C)C)cc1C(=O)NCCCOC | 6.94
